From PubChem BioAssay (NCI)
About 79,000 compounds went through this panel and 15% of them were active in at least one assay; those are over-represented in the sample as a whole. Active and inactive are the calls of the source. Rule as the data show it: active = growth inhibition above about 70%; inactive = the rest.

What was measured:
[1] = NCI Yeast Anticancer Drug Screen. Data for the rad52 strain (AID 147);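 also: 0% = growth of vehicle-treated control cultures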; settings: S. cerevisiae rad52 mutant growth inhibition, stronger effect = higher value
Outline: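 Read-out: growth inhibition versus vehicle-treated controls. Cells were a DNA repair-deficient yeast strain treated with compounds.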

[2] = NCI Yeast Anticancer Drug Screen. Data for the wt1 strain (AID 149);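 also: 0% = growth of vehicle-treated wt1 cultures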; settings: S. cerevisiae wt1 strain (SPY 50644) growth inhibition, stronger effect = higher value
Outline: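 Compounds are added to wt1 yeast cultures. Growth is then measured. Inhibition is expressed relative to vehicle-treated controls.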

[3] = NCI Yeast Anticancer Drug Screen. Data for the mgt1 strain (AID 153); settings: S. cerevisiae mgt1 mutant growth inhibition, stronger effect = higher value
Outline: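 mgt1 yeast grown with test compound; read-out is growth inhibition versus vehicle-treated cultures.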

[4] = NCI Yeast Anticancer Drug Screen. Data for the rad50 strain (AID 155);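 also: 0% = growth of vehicle-only cultures of the same strain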; settings: S. cerevisiae rad50 strain growth inhibition, stronger effect = higher value
Outline: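 Inhibition values express reduced yeast growth in compound-treated cultures relative to vehicle-treated controls.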

[5] = NCI Yeast Anticancer Drug Screen. Data for the mec2-1 strain (AID 157); settings: S. cerevisiae mec2-1 strain, stronger effect = higher value
Outline: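 Yeast mec2-1 mutant treated with compound. Readout: growth inhibition vs vehicle controls.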

[6] = NCI Yeast Anticancer Drug Screen. Data for the rad14 strain (AID 159);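 also: 0% = growth of vehicle-treated control cultures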; settings: S. cerevisiae rad14 strain growth inhibition, stronger effect = higher value
Outline: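 A mutant yeast strain defective in DNA damage repair is treated with compound; inhibition of its growth is scored against untreated, vehicle-exposed cultures.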

[7] = NCI Yeast Anticancer Drug Screen. Data for the sgs1 mgt1 strain (AID 161);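 also: 0% = growth of cultures given vehicle only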; settings: S. cerevisiae sgs1 mgt1 strain, stronger effect = higher value
Outline: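 Test agents were incubated with a DNA-repair-mutant yeast strain. Growth was then read and compared against vehicle-treated controls.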

[8] = NCI Yeast Anticancer Drug Screen. Data for the CLN2oe strain (AID 163);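 also: 0% = growth of vehicle-only control cultures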; settings: S. cerevisiae CLN2oe strain, stronger effect = higher value
Outline: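 Read-out: yeast growth inhibition, expressed relative to vehicle-only controls. The strain bears an engineered cell-cycle alteration.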

[9] = NCI Yeast Anticancer Drug Screen. Data for the cln2 rad14 strain (AID 165);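 also: 0% = growth equal to vehicle treated cultures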; settings: S. cerevisiae cln2 rad14 strain, stronger effect = higher value
Outline: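 cln2 rad14 yeast strain; compound exposure; growth inhibition read vs vehicle controls.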

[10] = NCI Yeast Anticancer Drug Screen. Data for the bub3 strain (AID 167); settings: S. cerevisiae bub3 mutant strain, stronger effect = higher value
Outline: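 Steps: expose the mutant yeast strain to compound; grow alongside vehicle-treated cultures; measure growth; express inhibition against the vehicle cultures.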

[11] = NCI Yeast Anticancer Drug Screen. Data for the wt2 strain (AID 169);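 also: 0% = growth of vehicle-treated yeast cultures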; settings: S. cerevisiae wt2 strain growth inhibition, stronger effect = higher value
Outline: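 Read-out: growth inhibition versus vehicle-treated control cultures after compound exposure of the yeast strain.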

[12] = NCI Yeast Anticancer Drug Screen. Data for the mlh1 strain (AID 171);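 also: 0% = growth of vehicle-treated control cultures of the same strain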; settings: S. cerevisiae mlh1 strain growth inhibition, stronger effect = higher value
Outline: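 Read-out: growth inhibition versus vehicle controls. Strain: engineered yeast with a defined DNA repair or cell cycle defect, compound-treated.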

[13] = NCI Yeast Anticancer Drug Screen. Data for the sgs1 strain (AID 173);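 also: 0% = growth of vehicle-only control cultures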; settings: S. cerevisiae sgs1 mutant, stronger effect = higher value
Outline: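 Read-out: yeast growth inhibition relative to vehicle controls, following compound exposure of a strain with a defined DNA repair/cell cycle alteration.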

[14] = NCI Yeast Anticancer Drug Screen. Data for the mlh1 rad18 strain (AID 175); settings: S. cerevisiae mlh1 rad18 strain growth inhibition, stronger effect = higher value
Outline: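 Yeast w/ defined DNA-repair lesions; compound exposure; growth vs vehicle controls → % inhibition.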

[15] = NCI Yeast Anticancer Drug Screen. Data for the rad18 strain (AID 177); settings: S. cerevisiae rad18 mutant growth inhibition, stronger effect = higher value
Outline: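 Readout: growth inhibition vs vehicle controls. Cells: genetically altered yeast strain, DNA repair defect.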

[16] = NCI Yeast Anticancer Drug Screen. Data for the rad50EPP+ strain (AID 151);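 also: 0% = growth of vehicle-treated control cultures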; settings: S. cerevisiae rad50 mutant strain, stronger effect = higher value
Outline: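 Growth inhibition read against vehicle controls in rad50EPP+ yeast, a strain altered in DNA damage repair, after compound exposure.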

[17] = at 5.0 µM (retest, dose inferred, filed as 0.5)
[18] = at 50.0 µM (retest, dose inferred, filed as 5.0)

Measured: growth inhibition

c1ccc2c(c1)sc1nc3ccncc3nc12
inactive: [1]; at 1.2 µM 5% | [1]; at 3.7 µM 16% | [1]; at 11.0 µM 38% | [1]; at 33.0 µM 61% | [2]; at 1.2 µM 0% | [2]; at 3.7 µM 13% | [2]; at 11.0 µM 21% | [2]; at 33.0 µM 20% | [2]; at 100.0 µM 29% | [3]; at 1.2 µM 2% | [3]; at 3.7 µM -2% | [3]; at 11.0 µM -1% | [3]; at 33.0 µM -1% | [3]; at 100.0 µM 2% | [4]; at 3.7 µM 35% | [4]; [17] -55% | [4]; at 11.0 µM 61% | [5]; at 1.2 µM 5% | [5]; at 3.7 µM 1% | [5]; [17] -38% | [5]; at 11.0 µM 0% | [5]; at 33.0 µM 3% | [5]; [18] -8% | [5]; at 50.0 µM 28.1% | [5]; at 100.0 µM 9% | [6]; at 1.2 µM 21% | [6]; at 3.7 µM 10% | [6]; at 11.0 µM 11% | [6]; at 33.0 µM 19% | [6]; at 100.0 µM 29% | [7]; [17] -61% | [7]; [18] -16% | [7]; at 50.0 µM 3.7% | [8]; at 1.2 µM 2% | [8]; at 3.7 µM 5% | [8]; at 11.0 µM 4% | [8]; at 33.0 µM 4% | [8]; at 100.0 µM 7% | [9]; [17] -50% | [9]; [18] -8% | [9]; at 50.0 µM 9.05% | [10]; at 1.2 µM 10% | [10]; at 3.7 µM 3% | [10]; [17] -51% | [10]; at 11.0 µM 8% | [10]; at 33.0 µM 11% | [10]; [18] 1% | [10]; at 50.0 µM 6.1% | [10]; at 100.0 µM 20% | [11]; at 1.2 µM 13% | [11]; at 3.7 µM 12% | [11]; at 11.0 µM 17% | [11]; at 33.0 µM 17% | [11]; at 100.0 µM 29% | [12]; at 1.2 µM -5% | [12]; at 3.7 µM -1% | [12]; at 11.0 µM 1% | [12]; at 33.0 µM 8% | [12]; at 100.0 µM 12% | [13]; at 1.2 µM -5% | [13]; at 3.7 µM -8% | [13]; at 11.0 µM 3% | [13]; at 33.0 µM 9% | [13]; at 100.0 µM 13% | [14]; [17] -110% | [14]; [18] -30% | [14]; at 50.0 µM 32.7% | [15]; at 1.2 µM 0% | [15]; at 3.7 µM -3% | [15]; at 11.0 µM 1% | [15]; at 33.0 µM 10% | [15]; at 100.0 µM 22%
active: [1]; at 100.0 µM 92% | [4]; at 1.2 µM 79% | [4]; at 33.0 µM 76% | [4]; [18] 87% | [4]; at 50.0 µM 90% | [4]; at 100.0 µM 87%

CCOC(=O)C(NC(=O)c1ccccc1)(N1CCN(c2cc3c(cc2F)c(=O)c(C(=O)O)cn3C2CC2)CC1)C(F)(F)F (stereo unspecified)
inactive: [1]; at 1.2 µM -1% | [1]; at 3.7 µM 2% | [1]; at 11.0 µM 11% | [1]; at 33.0 µM 35% | [16]; at 1.2 µM -1% | [16]; at 3.7 µM 0% | [16]; at 11.0 µM 1% | [16]; at 33.0 µM 2% | [16]; at 100.0 µM 14% | [3]; at 1.2 µM 1% | [3]; at 3.7 µM 1% | [3]; at 11.0 µM 0% | [3]; at 33.0 µM 1% | [3]; at 100.0 µM 2% | [4]; at 1.2 µM 0% | [4]; at 3.7 µM 5% | [4]; [17] -7% | [4]; at 11.0 µM 14% | [4]; at 33.0 µM 47% | [5]; at 1.2 µM -1% | [5]; at 3.7 µM -2% | [5]; [17] -6% | [5]; at 11.0 µM 0% | [5]; at 33.0 µM 2% | [5]; [18] -27% | [5]; at 50.0 µM 3.05% | [5]; at 100.0 µM 3% | [6]; at 1.2 µM 0% | [6]; at 3.7 µM 2% | [6]; at 11.0 µM 4% | [6]; at 33.0 µM 3% | [6]; at 100.0 µM 2% | [7]; [17] -6% | [7]; [18] -15% | [7]; at 50.0 µM -4.1% | [8]; at 1.2 µM -1% | [8]; at 3.7 µM 3% | [8]; at 11.0 µM 2% | [8]; at 33.0 µM 6% | [8]; at 100.0 µM 9% | [9]; [17] 41% | [9]; [18] -13% | [9]; at 50.0 µM 18.5% | [10]; at 1.2 µM -1% | [10]; at 3.7 µM 2% | [10]; [17] -15% | [10]; at 11.0 µM 3% | [10]; at 33.0 µM -39% | [10]; [18] 3% | [10]; at 50.0 µM -16.1% | [10]; at 100.0 µM 3% | [11]; at 1.2 µM -1% | [11]; at 3.7 µM -2% | [11]; at 11.0 µM -2% | [11]; at 33.0 µM -2% | [11]; at 100.0 µM 1% | [12]; at 1.2 µM -1% | [12]; at 3.7 µM -1% | [12]; at 11.0 µM 0% | [12]; at 33.0 µM 0% | [12]; at 100.0 µM 1% | [13]; at 1.2 µM -1% | [13]; at 3.7 µM 0% | [13]; at 11.0 µM 3% | [13]; at 33.0 µM 3% | [13]; at 100.0 µM 2% | [14]; [17] -21% | [14]; [18] 12% | [14]; at 50.0 µM -1.95% | [15]; at 1.2 µM -3% | [15]; at 3.7 µM -1% | [15]; at 11.0 µM 0% | [15]; at 33.0 µM 2% | [15]; at 100.0 µM 6%
active: [1]; at 100.0 µM 75% | [4]; [18] 76% | [4]; at 50.0 µM 74.6% | [4]; at 100.0 µM 79%

Clc1cccc(C(Nc2nncs2)Nc2nncs2)c1Cl
active: [1]; at 100.0 µM 70% | [16]; at 100.0 µM 92% | [4]; at 100.0 µM 83%
inactive: [1]; at 1.2 µM -1% | [1]; at 3.7 µM 2% | [1]; at 11.0 µM 9% | [1]; at 33.0 µM 28% | [16]; at 1.2 µM -1% | [16]; at 3.7 µM 4% | [16]; at 11.0 µM 14% | [16]; at 33.0 µM 47% | [3]; at 1.2 µM 0% | [3]; at 3.7 µM 0% | [3]; at 11.0 µM 0% | [3]; at 33.0 µM 12% | [3]; at 100.0 µM 49% | [4]; at 1.2 µM 4% | [4]; at 3.7 µM 48% | [4]; [17] 0% | [4]; at 11.0 µM 22% | [4]; at 33.0 µM 42% | [4]; [18] 37% | [4]; at 50.0 µM 51.1% | [5]; at 1.2 µM -1% | [5]; at 3.7 µM 4% | [5]; [17] 1% | [5]; at 11.0 µM 7% | [5]; at 33.0 µM 19% | [5]; [18] 29% | [5]; at 50.0 µM 20.7%
